# High-throughput results (PubChem)
# SNCA expr inh = Primary qHTS assay for inhibitors of alpha-synuclein gene (SNCA) expression | HEK-293 SNCA-luciferase knock-in, luminescence, 24 h | Potency, µM (top dose mostly 57.2 µM), for inactives: at the top dose activity change, negative = inhibition, usual class: inhibitors | hit rate 0.17% among 140,000;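 note: potency is the fitted concentration of half-maximal effect; plate controls were DMSO cells for no effect and cell-free wells for full effect; nearly all actives have a fitted effect of over 45% in size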
# HEK293 viab = GF-AFC viability counterscreen for inhibitors of alpha-synuclein gene (SNCA) expression; HEK-293-SNCA-luc viability, GF-AFC fluorescence, 24 h; Potency, µM (titrated, usually from 57.1 µM), for inactives: at the top dose activity change, negative = cytotoxicity, most hits filed as cytotoxic; AID 1671193, 2021; hit rate 0.12% among 150,000;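 note: potency is the fitted concentration of half-maximal effect; 0% = DMSO-treated cells and -100% = medium-only wells without cells; nearly all actives have a fitted effect of over 30% in size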
#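 Cytotoxicity counterscreen: after 24 h compound treatment of genome-edited SNCA-luciferase HEK-293 cells, live-cell protease substrate GF-AFC read by fluorescence after 30 min; activity scaled between DMSO (0%) and medium-only (-100%), curves Hill-fitted.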
# KDM5B inh = Primary screen for KDM5B Histone Demethylases FDH-coupled qHTS. Lysine-specific demethylase 5B (Homo sapiens), Q9UGL1. AID 1347165, 2019. KDM5B demethylase, FDH-coupled NADH fluorescence (FDH is formaldehyde dehydrogenase). hit rate 2.6% among 220,000. Potency, µM (highest dose often 57.7 µM), hits mostly inhibitors; note: potency is the fitted concentration of half-maximal effect; 0% is about no effect; nearly all actives have a fitted effect of over 70% in size
#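 Measured: NADH fluorescence change, 30 min, RT. System: KDM5BΔAP 200 nM final, H3K4me3 peptide, α-KG, Fe(II), ascorbate, NAD⁺ plus FDH, pH 7.5 HEPES. Compounds: titrated, 10 min pre-incubation with enzyme.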
# IP6K1 inh = Primary qHTS assay for small molecule inhibitors of Inositol hexaphosphate kinase 1 (IP6K1) | Inositol hexakisphosphate kinase 1 (Homo sapiens), Q92551 | IP6K1 kinase, ADP-Glo luminescence, 2 h; stronger effect = lower value | activity change, % (series mostly up to about 58 µM) | hit rate 0.81% among 140,000 | AID 1645851, 2021; in the data active = activity change below about -25%; note: % is set by controls: 0 for no effect and ±100 for the full control effect
# Target sequence (Q92551 whole entry, looked up): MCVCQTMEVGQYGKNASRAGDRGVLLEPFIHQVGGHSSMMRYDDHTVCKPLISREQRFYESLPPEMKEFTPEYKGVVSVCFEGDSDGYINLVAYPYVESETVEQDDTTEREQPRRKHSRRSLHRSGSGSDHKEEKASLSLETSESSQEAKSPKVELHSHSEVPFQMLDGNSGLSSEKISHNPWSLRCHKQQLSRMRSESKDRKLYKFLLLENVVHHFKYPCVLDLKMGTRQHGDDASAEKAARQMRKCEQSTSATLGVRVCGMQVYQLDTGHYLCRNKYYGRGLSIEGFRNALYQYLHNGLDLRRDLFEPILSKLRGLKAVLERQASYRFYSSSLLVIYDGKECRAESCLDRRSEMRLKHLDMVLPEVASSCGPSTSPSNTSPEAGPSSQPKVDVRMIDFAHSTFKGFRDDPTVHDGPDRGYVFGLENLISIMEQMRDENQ
#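 ADP-Glo luminescence measures ADP made by human IP6K1 during a 2 h RT reaction with ATP/IP6 (mix at 1.3 mM/130 uM); top library doses 57.5 and 19.1 uM final.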
# Active calls of the source: *; i = inactive; u = inconclusive; x = not tested or not shown; ! = repeats disagree; [ ] = remark or other dose. Hits are enriched below; roughly 3% of the tested compounds scored in any of these assays. Unless noted, calls come from the whole dose curve; as a rule, active = well fitted curve in the direction sought with a large enough effect; inconclusive = small, poorly fitted or top-dose-only effect, or another doubt; inactive = no such curve, though single readings can be large; an effect the other way counts as inactive or inconclusive.
SMILES,SNCA expr inh,HEK293 viab,KDM5B inh,IP6K1 inh
Cc1noc(-c2ccc3c(c2)OCO3)c1C(=O)NCCc1cccc(Cl)c1,43%,7%,28µM*,15
Cc1ccccc1S(=O)(=O)N1CCCC(CCC(=O)NC2CCCCCC2)C1 (stereo unspecified),u,-29%,u,9
COc1ccc(S(=O)(=O)N2C[C@@H]3C[C@H](C2)c2ccc(-c4cccc(C(F)(F)F)c4)c(=O)n2C3)cc1,-10%,-4%,32µM*,5
CN(Cc1cccc2[nH]ccc12)C1CCc2nn(CC3CC3)c(=O)n2CC1 (stereo unspecified),-17%,-9%,25µM*,-9
Cc1cccc(OCC(=O)NC(C)C(=O)N2CCN(c3ccccn3)CC2)c1 (stereo unspecified),1%,9%,35µM*,19
O=C(Nc1ccc(-c2nnc3n2CCCC3)cc1)C1CCCC1,13%,-2%,i,11
COc1cccc2sc(NC(=O)c3ccc4c(c3)OCCN(C3CCC3)C4)nc12,u,u,35µM*,9
FC(F)(F)c1cccc2c(N3CCC4(CCCN4Cc4ncc[nH]4)CC3)ccnc12,73%,-9%,28µM*,37
COc1ccc(-c2nc(C)nc3c2CN(Cc2ccc(NC(C)=O)cc2)CC3)cc1,6%,4%,22µM*,8
Cc1c(-c2ccc(F)cc2)[nH]c2ccc(CNC(=O)c3cnn(C)c3)cc12,-17%,-13%,32µM*,-9
Cc1ccc(-c2cn3cc(C(=O)NCc4ccccn4)nc3s2)cc1,61%,1%,x,4
COCCNC(=O)c1cc(-c2cccc(F)c2)nc2c1cnn2C,x,x,x,1
COc1ccc(CCNC(=O)c2c(C)noc2-c2ccc3c(c2)OCO3)cc1OC,11%,-1%,28µM*,-2
O=C(Cn1ccn2nc3c(c2c1=O)CCCCC3)NCc1ccc(Cl)cc1,-8%,-11%,u,29
Cc1ccc([S+](=O)([O-])NC2CCN(Cc3cccc(-c4ccc(F)c(F)c4)c3)CC2)cc1,-37%,-27%,x,1
Cc1cn2nc(C(=O)Nc3ccc(OC(F)(F)F)cc3)cc2c(N2CCSCC2)n1,9%,7%,25µM*,-9
O=C(NC1CCN(c2ccc3nnc(C4CC4)n3n2)C1)c1ccccn1 (stereo unspecified),x,x,x,13
c1cc(N2CCOCC2)ncc1-c1noc([C@@H]2CCCN2C2CCOCC2)n1,42%[87.6 µM],-2%[87.6 µM],u,27
Cn1ncc2c(C(=O)NCC3CC3)cc(-c3ccccc3F)nc21,x,x,x,-1
O=C(O)C1(O)CCN(c2ncc(F)c(N3CCOCC3)n2)CC1,13%,7%,28µM*,16
CC1(C)NC(=O)N(CCC(=O)N2CCc3c(nc4cc(-c5ccccc5)[nH]n4c3=O)C2)C1=O,-2%,-6%,28µM*,6
Cn1nccc1-c1nccc2c(=O)cc(N3CCOCC3)oc12,21%[87.6 µM],-10%[87.6 µM],35µM*,2
Cc1nn(-c2ccccc2)c2c1C(C)N(C1CN(C(=O)Cc3cccc(Cl)c3)C1)C2=O (stereo unspecified),x,x,x,7
CN(c1ccccc1)c1ccc2nnc(-c3cc(C(=O)NCc4ccncc4)ccn3)n2n1,16%[87.6 µM],-7%[87.6 µM],32µM*,0
c1ccc(CCc2noc(-c3ccc(N4CCCOCC4)nc3)n2)cc1,136%,3%,u,0
SMILES,SNCA expr inh,HEK293 viab,KDM5B inh,IP6K1 inh
O=C(Nc1ccc(Oc2ccccc2)cc1)N[C@H]1CO[C@H]2[C@@H]1OC[C@H]2OC(=O)Nc1cccc2ccccc12,u,-25%,u,5
O=C(NCc1cccc(C(F)(F)F)c1)C1CCN(c2ccnc3ccnn23)CC1,6%,0%,x,-3
COc1ccccc1CNC(=O)c1cc2c(N3CCSCC3)nc(C)cn2n1,-23%,6%,7.1µM*,0
CCNC(=O)OC1CCN(C(=O)c2cc3ccccc3s2)CC(=O)N(C)c2ccccc21 (stereo unspecified),x,x,x,-8
COc1ccc(-c2cc(-c3cccnc3OC)cn3cncc23)cc1,-7%[87.6 µM],-9%[87.6 µM],35µM*,-16
CC(C)c1cccc(NC(=O)c2ccc(Cn3ccn4nc5c(c4c3=O)CCCC5)cc2)c1,-19%,1%,22µM*,25
O=C(NCCc1ccc(F)cc1)C1CCN(C(=O)c2ccc(-c3cccs3)cc2)CC1,x,x,x,-13
Cc1noc2c(-c3cccnc3)cc(-c3cccs3)nc12,-29%[87.6 µM],-8%[87.6 µM],u,6
CN1CCC2(C1)CN(Cc1ccccc1)c1ccc(C(=O)NC3CC3)cc12 (stereo unspecified),-10%[87.6 µM],8%[87.6 µM],35µM*,-4
O=C(Nc1ccccc1)N1CCC(C(=O)N2CCC(N3Cc4ccccc4C3=O)CC2)CC1,-5%,7%,x,10
COc1ccc2[nH]c3c(c2c1)CCNC31CCN(C(=O)c2cccn2C)CC1,25µM*,1%[12.5 µM],u,-2
Cn1c2c(c3ccccc31)CN(C(=O)Nc1ccccc1)CC2,17%,9%,22µM*,-5
O=c1ncn(CC2CC2)c2ccc(-c3ccc(Cl)cc3)nc12,137%[87.6 µM],7%[87.6 µM],40µM*,2
COc1ccc2[nH]c3c(c2c1)CCN(C)C31CCN(C(=O)c2cn(C)cn2)CC1,-7%,-6%[12.5 µM],25µM*,-3
COc1ccc(N2CC(COc3ccccc3)Oc3ncccc3C2=O)cc1 (stereo unspecified),6%[25.6 µM],-2%[23.9 µM],x,15
Cc1ccc(C)c(-n2nc(-c3c(C)nc4scc(CC(=O)NCc5ccco5)n4c3=O)cc2C)c1,u,8.9µM*,20µM*,-4
COc1ccccc1-c1ccnc(N[C@H]2CO[C@H]3[C@@H]2OC[C@@H]3NS(C)(=O)=O)n1,0%[87.6 µM],-5%[87.6 µM],35µM*,-9
O=C(CNC(=O)c1cccc(-c2ccc(C(F)(F)F)cc2)c1)NC1CCCC1,-11%,9%[12.5 µM],x,4
COc1ccc(Nc2ccnc(N3CCCC(C(=O)NCCc4ccccc4F)C3)n2)cc1 (stereo unspecified),-17%,u,x,1
CCOC(=O)C1c2c(OC)ccc3c2C(=CC(C)(C)CO3)CN1Cc1ccc(NC(C)=O)cc1 (stereo unspecified),x,x,x,2
N#Cc1cc2c(=O)n(CCCCN3CCCC3)ccc2[nH]c1=O,5%,2%,28µM*,24
COC[C@@H]1CN(c2ncccn2)C[C@H]1C(=O)NCc1ccccn1,25%,-15%,14µM*,7
COCCNC(=O)C1CCN(c2nccc(Nc3ccccc3Cl)n2)CC1,-7%,2%[12.5 µM],x,4
O=C1COc2ccc(Nc3ccccc3)nc2CN1CCOc1ccccc1,-15%[87.6 µM],-13%[87.6 µM],40µM*,-8
O=C(C1CCN([S+](=O)([O-])c2cccc(C(F)(F)F)c2)CC1)N1CCC(N2Cc3ccccc3C2=O)CC1,31%,5%,x,1
